Data as given in a collection of fitness landscapes (doi:10.1016/j.celrep.2020.107928).
Whole data set: some 81,000 sequences, median “one-hybrid fitness for binding NBS DNA” near -0.1, cut for the highest 2% near 0.36. The sample holds the highest values, similar sequences and a random draw of the others, so the mix is not that of the screen.

B1: Caulobacter ParB omega fusion; a variant is named by its letters at X, in order, B8GW30 (parent)
chain: MESVVVGEPGMSEGRRGLGRGLSALLGEVDAAPAQAPGEQLGGSREAPIEILQRNPDQPRRTFREEDLEDLSNSIREKGVLQPILVRPSPDTAGEYQIVAGERAWRAAQRAGLKTVPIMVRELDDLAVLEIGIIENVQRADLNVLEEALSYKVLMEKFERTQENIAQTIGKSXSHVANXMRLLXLPDEVQSYLVSGELTAXHARAIAAAADPVALAKQIIEGGLSVRETEALARKAPNLSAGKSKGGRPPRVKDTDTQALESDLSSVLGLDVSIDHRGSTGTLTITYATLEQLDDLCNRLTRGI

Variants of: B1
Assay: one-hybrid fitness for binding NBS DNA (the Noc-binding site; scaled: cognate 1, non-cognate 0); higher = stronger binding
Conditions: with NBS DNA site
Outline: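 Selection: bacterial one-hybrid in E. coli USO, HIS3 reporter with the site 19 bp from the promoter, 48 hours at 37°C on M9-minus-histidine plus 0.1 mM IPTG and 5 mM 3-AT. Libraries were Caulobacter ParB with four randomised specificity codons, sequenced on Illumina before and after selection. Fitness is the rescaled log change in variant-to-wild-type read ratio, anchored to the cognate and non-cognate sites.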

Row | Variant | one-hybrid fitness for binding NBS DNA
1 | QSCT | 0.386
2 | QPCT | ≤ 0.2
3 | QHCT | 0.294
4 | QICT | 0.266
5 | QTCD | ≤ 0.2
6 | QLCT | 0.345
7 | QCCT | 0.521
8 | QTCH | 0.319
9 | QTCT | 0.571
10 | SKPI | ≤ 0.2
11 | DYFM | ≤ 0.2
12 | LNNN | ≤ 0.2
13 | EHQL | ≤ 0.2
14 | GRLL | ≤ 0.2
15 | SFYC | ≤ 0.2
16 | IRNN | ≤ 0.2
17 | MQRC | ≤ 0.2
18 | NLPG | ≤ 0.2
19 | QKVS | 0.32
20 | DKKR | ≤ 0.2
21 | QKVR | 0.423
22 | QKVN | ≤ 0.2
23 | QKKR | 1
24 | QKKF | 0.294
25 | NTIC | ≤ 0.2

Row | Variant | one-hybrid fitness for binding NBS DNA
26 | EQRE | ≤ 0.2
27 | TGAR | ≤ 0.2
28 | GMCV | ≤ 0.2
29 | RMHD | ≤ 0.2
30 | RCHS | 0.577
31 | RSHP | ≤ 0.2
32 | RLHH | ≤ 0.2
33 | RSHH | ≤ 0.2
34 | RMHN | ≤ 0.2
35 | RSHS | 0.47
36 | RLHS | 0.462
37 | RLHP | ≤ 0.2
38 | RFHS | 0.275
39 | RMHS | 0.486
40 | RPHS | ≤ 0.2
41 | CMKS | ≤ 0.2
42 | HSMS | ≤ 0.2
43 | YEDC | ≤ 0.2
44 | VNHL | ≤ 0.2
45 | HDMN | ≤ 0.2
46 | VQAT | ≤ 0.2
47 | RAHN | ≤ 0.2
48 | RKHS | 0.624
49 | RKHD | ≤ 0.2
50 | RAHS | 0.482

Row | Variant | one-hybrid fitness for binding NBS DNA
51 | RAHD | ≤ 0.2
52 | RKHN | ≤ 0.2
53 | FLVC | ≤ 0.2
54 | LRGC | ≤ 0.2
55 | IPDS | ≤ 0.2
56 | QIHC | ≤ 0.2
57 | QPHR | ≤ 0.2
58 | QCHR | 0.742
59 | QTHK | 0.293
60 | QWHR | 0.288
61 | QSHP | ≤ 0.2
62 | QTHR | 0.877
63 | QIHR | 0.493
64 | QSHR | 0.578
65 | QIHD | ≤ 0.2
66 | QSHD | ≤ 0.2
67 | QTHM | 0.296
68 | QLFV | ≤ 0.2
69 | PASW | ≤ 0.2
70 | QHPW | ≤ 0.2
71 | TKDT | ≤ 0.2
72 | KAAR | ≤ 0.2
73 | VHKI | ≤ 0.2
74 | VRNY | ≤ 0.2
75 | SPES | ≤ 0.2

Row | Variant | one-hybrid fitness for binding NBS DNA
76 | PIPY | ≤ 0.2
77 | DLRT | ≤ 0.2
78 | HALK | ≤ 0.2
79 | LKPH | ≤ 0.2
80 | ECKC | ≤ 0.2
81 | PADW | ≤ 0.2
82 | EYHR | ≤ 0.2
83 | CRTW | ≤ 0.2
84 | QAIT | 0.291
85 | QTPH | ≤ 0.2
86 | QCPT | 0.382
87 | QLIT | 0.287
88 | QSPT | 0.276
89 | QTPT | 0.418
90 | QPPT | ≤ 0.2
91 | QTIT | 0.522
92 | QTPP | ≤ 0.2
93 | RCQW | ≤ 0.2
94 | IHRR | ≤ 0.2
95 | QHVP | ≤ 0.2
96 | NHKR | 0.202
97 | QHVR | 0.379
98 | QHKR | 1.03
